Source: PubChem BioAssay
This is a sample that favours compounds with a hit; in the whole collection about 11% have one here.
NS1 function inh = inhibitors of influenza NS1 protein function; AID 2326; 270,000 tested, 0.4% active; Potency, µM (titrated, usually from 46.1 µM), without a hit: top-dose activity, positive = more growth; calls by dose curve; also: potency is read from the fitted curve at half-maximal effect; actives are rising curves; nearly all actives have a fitted effect of over 50% in size
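Growth recovery, yeast-based: influenza A NS1 expressed in S. cerevisiae causes slow growth, and suppressors are detected by OD600. The parent strain without NS1 is used as positive control.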
Sm TGR block = S. mansoni TGR enzyme inhibition. AID 485364. purified TGR, DTNB reduction, TNB absorbance 405 nm. Potency, µM (highest dose often 114 µM), for the others: top-dose activity change, negative = inhibition, hits mostly inhibitors. 360,000 tested, 3% active. Q962Y6; also: potency is read from the fitted curve at half-maximal effect; % is scaled to controls: 0 for no effect and ±100 for the full control effect; nearly all actives have a fitted effect of over 60% in size
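Kinetic colorimetric format: TGR-catalysed, NADPH-driven DTNB reduction monitored via TNB absorbance. Enzyme dispensed at 20 nM; compound exposure 15 min at room temperature before reaction start.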
Pf growth 96h = P. falciparum growth inhibition at 96 hours; P. falciparum luciferase reporter growth, 96 h; Potency, µM (series often up to 28.7 µM), for the others: at the highest dose activity change, negative = inhibition, usual class: inhibitors; 320,000 tested, 6.9% active; also: potency is read from the fitted curve at half-maximal effect; % is scaled to controls: 0 for no effect and ±100 for the full control effect
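Parasite growth measured via integrated firefly luciferase reporter in P. falciparum. Infected erythrocytes at 2% hematocrit, 0.05% parasitemia final were treated 96 hours at 37 C under 5% CO2, and luminescence was read.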
AMA1-RON2 inh = AMA1-RON2 (P. falciparum) interaction inhibition. AlphaScreen AMA1-biotinylated RON2 peptide binding. Potency, µM (doses to about 58.2 µM), without a hit: at the top dose activity change, negative = inhibition, usual class: inhibitors. 360,000 tested, 0.2% active. AID 720542;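 also: potency is read from the fitted curve at half-maximal effect; 0% = vehicle wells and -100% = peptide control; nearly all actives have a fitted effect of over 45% in size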
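AMA1 (3D7) with his tag at 25 nM final met compounds first, then biotinylated RON2 peptide at 25 nM; detection used donor plus acceptor beads, 10 µg/mL apiece, read by AlphaScreen after 30 min at room temperature.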
Pf growth 48h = P. falciparum growth inhibition at 48 hours (one generation). P. falciparum luciferase growth in erythrocytes, 48 h. Potency, µM (titrated, usually from 28.7 µM), for the others: at the top dose activity change, negative = inhibition, most hits filed as inhibitors. 310,000 tested, 5.9% active; also: potency is read from the fitted curve at half-maximal effect; % is scaled to controls: 0 for no effect and ±100 for the full control effect
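Luciferase-expressing P. falciparum in infected erythrocytes (2% hematocrit, 0.1% parasitemia final) in RPMI 1640/0.5% Albumax were exposed to compound for 48 hours at 37 C, 5% CO2; growth read as luminescence.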
NS1 inh valid = influenza NS1 function inhibition validation | shares compounds with NS1 function inh | influenza NS1 function cell assay, 15-point titration | activity change, negative = inhibition, % at 32.9 µM | 1,400 tested, under 10 active | AID 492980; calls by dose curve; also: 0% is about no effect
Flu PR8 replic = influenza virus titer reduction, NS1 project; shares compounds with NS1 function inh; MDCK infected influenza A/PR/8/34, virus titer TCID50; active compounds read low; virus titer (log TCID50), log10 TCID50 at 5 µM; 95 tested, 30% active; AID 504647; call rule not given here
CLK4 cf ADPGlo = CLK4 (human) kinase inhibition, ADP-Glo confirmation. shares compounds with Pf growth 48h. recombinant Clk4, RS peptide, ADP-Glo luminescence. Potency, µM (doses to about 80 µM), inactives show at the highest dose activity, negative = inhibition, hits mostly inhibitors. 65 tested, 80% active
Target sequence (Q9HAZ1 whole entry, looked up): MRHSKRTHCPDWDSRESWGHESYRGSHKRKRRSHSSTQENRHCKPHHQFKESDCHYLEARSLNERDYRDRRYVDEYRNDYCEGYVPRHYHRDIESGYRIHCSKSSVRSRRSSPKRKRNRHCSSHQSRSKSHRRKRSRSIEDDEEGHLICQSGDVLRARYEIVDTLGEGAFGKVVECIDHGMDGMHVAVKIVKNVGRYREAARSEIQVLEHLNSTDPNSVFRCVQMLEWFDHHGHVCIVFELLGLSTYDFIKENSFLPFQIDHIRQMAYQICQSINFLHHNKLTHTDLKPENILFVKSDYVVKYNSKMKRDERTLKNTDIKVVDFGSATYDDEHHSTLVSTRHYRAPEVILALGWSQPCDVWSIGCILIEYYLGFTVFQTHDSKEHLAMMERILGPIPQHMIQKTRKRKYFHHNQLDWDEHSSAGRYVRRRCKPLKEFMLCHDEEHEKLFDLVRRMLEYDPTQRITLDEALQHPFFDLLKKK
CLK4 ADP FP = CLK4 (human) inhibition, Transcreener FP confirmation | shares compounds with Pf growth 48h | recombinant Clk4, ADP Transcreener FP, RS peptide | Potency, µM (series often up to 80 µM), inactives show at the top dose activity, negative = inhibition, usual class: inhibitors | 65 tested, 70% active
Numbers without * were called inactive; ? = inconclusive; nt = no result given; ! = not active in a repeat; [ ] = another dose, or the depositor's remark. Unless noted, calls follow the shape of the dose curve; as a rule, active = well fitted curve in the direction sought with a large enough effect; inconclusive = small, poorly fitted or top-dose-only effect, or another doubt; inactive = no such curve, though single readings can be large; an effect the other way counts as inactive or inconclusive.

SMILES | NS1 function inh | Sm TGR block | Pf growth 96h | AMA1-RON2 inh | Pf growth 48h | CLK4 cf ADPGlo | CLK4 ADP FP | others
N#Cc1c(N)nc2c(c1-c1cccs1)CCCC2 | -3% | -6% | 17% | -6% | 6% | nt | nt
COc1cccc(NS(=O)(=O)c2ccc3c(c2)C2C=CCC2C(c2ccc(C(=O)O)cc2)N3)c1 (stereo not given) | 10µM* | ? | 12% | ? | -13% | nt | nt | NS1 inh valid=9
CCOC(=O)c1c(C)[nH]c(C(=O)NCc2ccco2)c1C | nt | 2% | 72% | nt | 52% | nt | nt
Fc1cccc(CNc2ncnc3ccc(-c4ccc5c(c4)OCO5)cc23)c1 | nt | -11% | 2.9µM* | nt | 4.1µM* | 0.14µM* | 0.089µM*
c1cncc(CNc2ncnc3ccc(-c4cccnc4)cc23)c1 | nt | 3% | ? | nt | ? | 7.9µM* | 13µM*
COc1ccc(-c2noc(CNS(=O)(=O)c3ccc(NC(C)=O)cc3)n2)cc1OC | 5% | 3% | ? | -6% | 18% | nt | nt
CCOc1ccccc1CNC(=O)c1ccc(N2Cc3ccccc3Oc3ncccc32)s1 | nt | -1% | nt | nt | nt | nt | nt
c1cncc(CNc2ncnc3ccc(-c4ccc5c(c4)OCCO5)cc23)c1 | nt | -7% | 4% | nt | 17% | 0.4µM* | 0.71µM*
CC(C1CC1)N(C(=O)NC1CCS(=O)(=O)C1)c1ccccc1 (stereo not given) | ? | -7% | -8%[5.75 µM] | 3% | -3% | nt | nt | NS1 inh valid=9
Cc1cc(C(=O)O)ccc1-n1c(C)cc(/C=C2\SC(=O)NC2=O)c1C | 11µM* | ? | ? | -1% | 7% | nt | nt | NS1 inh valid=17
CCOC(=O)CSc1nc2ccccc2c(=O)n1CCN1CCOCC1 | -2% | 1% | ? | 0% | -21% | nt | nt
Cn1ccc2cc(-c3ccc4ncnc(NCc5cccs5)c4c3)ccc21 | nt | -4% | 5.2µM* | nt | 2.9µM* | 14µM* | ?
COc1ccccc1CC(=O)Nc1ccon1 | 14% | 8% | 126% | 5% | 2% | nt | nt
c1cncc(-c2ccc3ncnc(NCc4cccs4)c3c2)c1 | nt | 1% | 9.3µM* | nt | ? | 3.2µM* | 7.1µM*
Clc1ccccc1-c1ccc2ncnc(NCc3ccc4c(c3)OCO4)c2c1 | nt | 0% | 3.7µM* | nt | 8.3µM* | ? | -17%
COC(=O)c1ccc(COc2cccn3c(N(C)C(=O)CCC4CCCC4)c(C)nc23)cc1 | nt | nt | nt | -18% | nt | nt | nt
CCC(C)NC(=O)COC(=O)Cc1sc(N)nc1-c1ccc(C)cc1 (stereo not given) | 1.1µM* | -13% | 5% | 4% | 5% | nt | nt | NS1 inh valid=8
c1cncc(-c2ccc3ncnc(NCc4ccc5c(c4)OCO5)c3c2)c1 | nt | 5% | ? | nt | ? | 7.1µM* | 11µM*
Cn1ccc2cc(-c3ccc4ncnc(NCc5cccc(F)c5)c4c3)ccc21 | nt | 2% | 3.7µM* | nt | 8.3µM* | ? | ?
Cc1oc(C)c2c(=O)ccc3c(c12)OC(N)=C(C#N)C3c1ccccc1Cl (stereo not given) | 9% | ? | 63% | -6% | ? | nt | nt
O=C(c1cccc(F)c1)N1CCc2ccccc2C1 | ? | 1% | 44% | 6% | 15% | nt | nt | NS1 inh valid=-26
CC(=O)Nc1ccc(S(=O)(=O)N(C#N)c2nc(N(C)C)nc(N(C)C)n2)cc1 | 13% | -5% | -42% | 2% | 28% | nt | nt
Nc1nonc1-n1nnc(C(=O)N/N=C/c2ccco2)c1CSc1ccccc1 | ? | -15% | 62% | 108% | 23% | nt | nt | NS1 inh valid=8
COc1ccc(-c2nn3c(-c4ccccc4C)nnc3c3ccccc23)cc1 | nt | 8% | nt | nt | nt | nt | nt
c1nc(NCc2ccc3c(c2)OCO3)c2cc(-c3ccoc3)ccc2n1 | nt | -10% | ? | nt | ? | 0.71µM* | 0.89µM*
SMILES | NS1 function inh | Sm TGR block | Pf growth 96h | AMA1-RON2 inh | Pf growth 48h | CLK4 cf ADPGlo | CLK4 ADP FP | others
Clc1ccc(N2CCN(c3ncnc4c3oc3ccccc34)CC2)cc1 | ? | 1% | 38% | 2% | 14% | nt | nt | NS1 inh valid=-3
CSCCC(NS(=O)(=O)c1ccc(C)cc1)C(=O)N1CCN(S(=O)(=O)c2ccc(F)cc2)CC1 (stereo not given) | nt | -2% | ? | 4% | ? | nt | nt
COc1ccc(NC(=O)Nc2cccs2)cc1OC | ? | ? | 35% | -1% | nt | nt | nt | NS1 inh valid=18
COc1cccc(-c2ccc3ncnc(NCc4cccc(C)c4)c3c2)c1 | nt | 11% | 3.7µM* | nt | 6.6µM* | 1.3µM* | 1.8µM*
COc1cccc(-c2ccc3ncnc(NCc4cccc(F)c4)c3c2)c1 | nt | 0% | 3.7µM* | nt | 6.6µM* | 0.63µM* | 0.89µM*
Cc1ccccc1NC(=O)/C(=C/c1ccccc1)c1ccccc1 | -21% | 12% | -2% | 6% | ? | nt | nt
CCCCCCNc1nc2c(c(=O)n(C)c(=O)n2C)n1Cc1cccc(C)c1 | nt | 9% | nt | nt | nt | nt | nt
CCc1cc2cc3c(cc2nc1SCC(=O)N1CCN(C(=O)c2ccco2)CC1)OCO3 | -34% | -25% | 12% | -11% | ? | nt | nt
Cn1ccc2cc(-c3ccc4ncnc(NCc5cccnc5)c4c3)ccc21 | nt | -1% | 2.6µM* | nt | 1.9µM* | 10µM* | 14µM*
COc1cccc(-c2ccc3ncnc(NCc4cccs4)c3c2)c1 | nt | 9% | 4.1µM* | nt | 9.3µM* | 1µM* | 1.1µM*
CN(Cc1ccco1)c1ncnc2ccc(-c3ccccc3Cl)cc12 | nt | -7% | ? | nt | 9.3µM* | 10µM* | 16µM*
Clc1cccc(-c2ccc3ncnc(NCc4cccnc4)c3c2)c1 | nt | -4% | 13µM* | nt | ? | 4.5µM* | ?
CN(Cc1ccco1)c1ncnc2ccc(-c3ccoc3)cc12 | nt | 20µM* | ? | nt | ? | 0.25µM* | 0.32µM*
Cc1ccc(-c2nc(CS(=O)CC(=O)N3CCN(c4ccccc4)CC3)c(C)o2)cc1 (stereo not given) | 18% | -15% | 0% | -6% | -7% | nt | nt
Clc1ccccc1-c1ccc2ncnc(NCc3cccnc3)c2c1 | nt | 0% | ? | nt | -5% | 13µM* | ?
